Screening data (PubChem)
Shown are actives, neighbours in structure and some others; about 4.2% of the full set was active somewhere.
ssDAF-12 act: S. stercoralis DAF-12 nuclear receptor activators, primary screen, cell-based, luminescence, HEK293, GRIP1 co-expression, lit1-tk-luc. HEK293 ssDAF-12/GRIP1 lit1-tk-luc reporter; % of 3 µM dafachronic acid response. Nuclear hormone receptor DAF-12 (Strongyloides stercoralis). hit rate 1% among 370,000. activation, % at 6.8 µM;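 active = activation above the mean over all tested compounds plus 3 SD, cut at about 0.9% in these data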;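 note: 0% = DMSO-only wells and 100% = 3 µM delta7-dafachronic acid wells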
hcDAF12 agonist: H. contortus DAF-12 nuclear receptor activators, primary screen, cell-based, luminescence, HEK293, lit1-tk-luc reporter. HEK293 hcDAF-12 lit1-tk-luc reporter; 0% DMSO, 100% Δ7-dafachronic acid. activation, % at 6.8 µM. hit rate 1.4% among 370,000. AID 652067, 2013;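 active = activation above the mean of all tested compounds plus 3 SD, cut at about 5.5% in these data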;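 note: 100% = response to 3 µM Δ7-dafachronic acid high control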
Wnt bcat act: Wnt/beta-catenin pathway activators, primary screen, cell-based, plate reader, single point; Wnt/beta-catenin reporter cell assay, activator; activation, % at 9.35 µM; hit rate 1.2% among 300,000; AID 743398, 2014; in the data active = activation above about 30%, passing the limit was not always enough;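 note: 0% = neutral control wells and 100% = positive control wells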
hgDAF12 agonist: H. glycines DAF-12 receptor agonists, primary screen, cell-based, luminescence, HEK293, GAL4 fusion, UAS-luciferase; Nuclear hormone receptor DAF-12 (Heterodera glycines), GAL4 fusion; HEK293 GAL4-hgDAF12 UAS-luciferase reporter, agonist luminescence; normalized to butyrate control; activation, % at 6.8 µM; hit rate 1.8% among 370,000; AID 687014, 2013;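 active = activation above a cutoff set at the mean of all screened compounds plus 3 SD, cut at about 10% in these data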;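 note: 0% = DMSO wells and 100% = sodium butyrate wells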
DAX1 inh: DAX1 (NR0B1) inhibitors on StAR promoter, primary screen, cell-based, luminescence, SF-1 (NR5A1), full-length DAX-1. HEK293T StAR-luciferase reporter, SF-1/DAX-1 repression relief. inhibition, % at 6.8 µM. hit rate 1.1% among 370,000. AID 652010, 2013;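 active = inhibition above the mean over all tested compounds plus 3 SD, cut at about 3.6% in these data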;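 note: 0% = DAX-1 cells with DMSO and 100% = cells lacking DAX-1 with DMSO; higher inhibition means more luminescence from relief of DAX-1 repression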
esBAF inh: Bmi1 luciferase reporter increase in mESCs, primary screen, esBAF inhibitor project, mouse ES cells, Bmi1 luciferase knock-in, single point; reporter increase, % at 12.5 µM; hit rate 2% among 350,000; 24 h; 100% = twice the neutral-well signal; in the data active = activation above about 40%;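 note: 0% = median of the plate's neutral control wells and 100% = double that signal; a rise in the Bmi1 reporter signal indicates esBAF inhibition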
DAX1 conf: DAX1 (NR0B1) inhibitors relieving SF-1 repression, confirmation, cell-based, luminescence, HEK293T, full-length DAX-1, SF-1 activated StAR promoter; shares compounds with DAX1 inh; hit rate 87% among 2,400; HEK293T StAR-promoter luciferase reporter, SF-1/DAX-1 repression; inhibition, % at 6.8 µM;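 active = inhibition above the average of every tested compound plus 3 SD, cut at about 3.8% in these data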;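 note: 0% = DAX-1 cells with DMSO and 100% = no DAX-1 control cells with DMSO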
SF1 AF2mut Luc: StAR reporter signal changes without DAX1, counter-screen for DAX1 inhibitor project, cell-based, luminescence, AF-2 mutant SF-1, transactivation; shares compounds with DAX1 inh; HEK293 StAR-luciferase, SF-1 AF2 mutant; inhibition, % at 6.8 µM; hit rate 78% among 2,400;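 active = inhibition above the mean of all tested compounds plus 3 SD, cut at about 3% in these data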;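 note: 0% = DAX-1 transfected cells with DMSO and 100% = cells without DAX-1 with DMSO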
LXRb hcDAF ctr: LXR agonists, Gal4 luciferase reporter, confirmation, counter-screen for hcDAF-12 agonist project, cell-based, luminescence, HEK293, H. contortus campaign; shares compounds with hcDAF12 agonist; HEK293 Gal4-LXR tk-luc reporter, 24 h; normalized: DMSO 0%, positive control 100%; activation, % at 6.8 µM; 3,400 tested, under 10 active;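 active = mean percent activation of the reporter above a cutoff set as the average over tested compounds plus their standard deviation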
Target sequence (P55055 whole entry, looked up, the tested form may be a part): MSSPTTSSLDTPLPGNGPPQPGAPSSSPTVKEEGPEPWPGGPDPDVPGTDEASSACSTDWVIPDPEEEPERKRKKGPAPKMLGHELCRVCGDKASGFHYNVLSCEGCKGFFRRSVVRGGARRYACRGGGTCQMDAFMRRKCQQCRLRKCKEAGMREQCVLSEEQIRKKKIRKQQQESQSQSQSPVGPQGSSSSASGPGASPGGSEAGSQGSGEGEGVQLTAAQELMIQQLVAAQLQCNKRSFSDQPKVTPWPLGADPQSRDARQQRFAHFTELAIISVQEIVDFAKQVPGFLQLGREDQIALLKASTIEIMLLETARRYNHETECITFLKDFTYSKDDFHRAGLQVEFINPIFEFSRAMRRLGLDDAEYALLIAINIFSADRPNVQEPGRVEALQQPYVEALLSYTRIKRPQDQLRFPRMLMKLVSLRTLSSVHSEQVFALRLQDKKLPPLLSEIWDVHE
hcDAF12 ag: H. contortus DAF-12 receptor agonists, confirmation, cell-based, luminescence, HEK293, lit1-tk-luc, triplicate | shares compounds with hcDAF12 agonist | HEK293 hcDAF-12 lit1-tk-luc reporter; % of Δ7-dafachronic acid response | activation, % at 6.8 µM | hit rate 61% among 3,400;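 active = mean activation across triplicate tests above the threshold derived from the earlier primary screen, cut at about 5.5% in these data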;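 note: 0% = DMSO only wells and 100% = 3 µM Δ7-dafachronic acid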
Active calls of the source: *; . = no result shown.

SMILES	ssDAF-12 act	hcDAF12 agonist	Wnt bcat act	hgDAF12 agonist	DAX1 inh	esBAF inh	DAX1 conf	SF1 AF2mut Luc	LXRb hcDAF ctr	hcDAF12 ag
Cc1cccc(-c2nnc(-c3cccc4ccccc34)o2)c1	1.2*	7.0*	51*	11*	5.4*	39	10.0*	8.5*	2	8.7*
CCOC(=O)c1c(SCC(=O)Nc2nccs2)nc(C)c(C)c1C	0	11*	14	5	6.6*	50*	4.1*	2	0	2
Cc1ccccc1N=CC1=C(O)c2ccccc2C1=O	2.1*	15*	3	11*	5.5*	.	5.8*	-1	1	8.3*
O=C(Nc1ccc(Cl)cc1)N[C@@H]1CC[C@@H](CCn2cc(C3(O)CCCC3)nn2)O[C@H]1CO	.	.	.	.	.	-3	.	.	.	.
CC(=O)N(C)C[C@H]1Oc2ncc(C3=CCCC3)cc2C(=O)N([C@H](C)CO)C[C@@H]1C	.	.	.	.	.	-1	.	.	.	.
Cc1noc(C)c1NC(=O)Nc1cccc2c1O[C@H](CN(C)S(=O)(=O)c1ccc(F)cc1)[C@@H](C)CN([C@@H](C)CO)C2=O	.	.	.	.	.	2	.	.	.	.
Cc1ccc(C#N)c(SCC(=O)Nc2nccs2)n1	3.0*	18*	6	20*	6.3*	.	12*	6.6*	2	22*
O=C(Nc1ccc2c(c1)OCCO2)c1ccccc1Cl	0	7.2*	40*	12*	9.0*	-10	16*	9.4*	1	8.1*
COc1ccc(S(=O)(=O)N2C[C@H](O)COC[C@@H]3O[C@H](CC(=O)N[C@@H]4CCN(Cc5ccccc5)C4)CC[C@H]32)cc1	.	.	.	.	.	-4	.	.	.	.
O=C(C[C@@H]1C[C@H]2c3cc(NC(=O)c4ccc5c(c4)OCO5)ccc3O[C@H]2[C@@H](CO)O1)NCc1cccc(F)c1	.	.	.	.	.	5	.	.	.	.
CCOC(=O)C1CCCN(C(=O)CCc2nnc(-c3ccc(C(C)=O)s3)o2)C1 (configuration not stated)	0	6.8*	41*	13*	5.5*	71*	5.8*	5.9*	1	6.1*
O=C(C[C@H]1C[C@H]2c3cc(NC(=O)Nc4ccc(C(F)(F)F)cc4)ccc3O[C@H]2[C@H](CO)O1)NCc1cccnc1	.	.	.	.	.	-3	.	.	.	.
COCc1nnc(NC(=O)COc2ccc3c(c2)OCO3)s1	-1	4	1	1	0	7	.	.	.	.
O=C(Nc1ccc(N2CCCC2)cc1)c1ccc(Br)cc1	0	0	0	-4	0	30	.	.	.	.
O=C(C[C@H]1C[C@@H]2c3cc(NC(=O)Nc4ccccc4)ccc3O[C@@H]2[C@@H](CO)O1)NCc1cccnc1	.	.	.	.	.	-10	.	.	.	.
Cn1c(=NC(=O)COc2ccccc2)sc2ccccc21	0	7.9*	14	13*	4.7*	.	7.5*	5.1*	0	3
CC(C)Oc1ccc(C(=O)NC2=NCCS2)cc1	0	7.5*	-1	22*	9.9*	.	14*	8.1*	1	4
O=C(CSc1nnc(-c2ccc(O)cc2)n1Cc1ccco1)c1ccccc1	-1	-2	-1	-2	0	2	.	.	.	.
O=C(OCc1nc2ccccc2s1)c1ccco1	1	9.1*	14	11*	4.9*	35	7.4*	4.7*	1	8.6*
Cc1ccc(C(=O)c2sc3nsc(C)c3c2N)cc1	1.1*	7.2*	.	13*	5.0*	.	14*	5.4*	2	8.7*
O=C(C[C@@H]1C[C@@H]2c3cc(NC(=O)Nc4ccc(C(F)(F)F)cc4)ccc3O[C@@H]2[C@H](CO)O1)NC1CCCCC1	.	.	.	.	.	1	.	.	.	.
C/C(=N\NC(=O)c1ccc(NS(=O)(=O)c2cccs2)cc1)c1cccs1	-1	0	-1	0	0	4	.	.	.	.
O=C(Nc1ncccc1O)c1ccc2ccccc2c1	0	9.9*	63*	12*	10*	-43	14*	7.4*	1	6.9*
CCN(CC)CCCNc1nc(-c2ccccc2)nc2ccccc12	-1	4	-8	2	1	-7	.	.	.	.
N#Cc1ccc(/C=C(\C(=O)C(=O)O)c2ccc3ccccc3n2)cc1	1.2*	10*	1	15*	6.8*	32	8.2*	4.4*	1	8.9*
Cc1ccc(C2=NN(S(C)(=O)=O)C(c3ccc4c(c3)OCO4)C2)cc1 (configuration not stated)	0.9*	13*	50*	21*	5.4*	.	19*	9.0*	2	14*
CCc1nnc(NC(=O)CSc2nc(C)cc(C)c2C#N)s1	-1	7.7*	14	11*	6.7*	11	15*	8.4*	1	9.5*
COc1ccc(C(=O)N=c2sc3ccccc3n2C)cc1	2.8*	13*	19	16*	5.8*	27	11*	7.0*	2	19*
